These results are taken from paper PMC5700166.

Where a chain is given by its changes, count along the chain named.

What all share (test): protein-binding microarray (PBM); PBM: ~300 nM protein, 6 mM HEPES pH 7.8, 80 mM KCl, 0.5 mM EDTA, 0.5 mM EGTA, 6% glycerol, 35 ng/ul poly-dIdC, 1% milk, 1 h, room temperature; Ap Aiptasia and Nv Nematostella (sea anemones) / Co Capsaspora / Aq Amphimedon (sponge) / Dm Drosophila / Hu human; RHD is the Rel homology domain; high values mean tight binding
Common to all, as to details: dsDNA, one strand shown

For one assay, the target named is T1, GST-Ap-NF-kB RHD (Exaiptasia pallida (Aiptasia), UniProt A0A913YAJ5 2-422).
T1 sequence: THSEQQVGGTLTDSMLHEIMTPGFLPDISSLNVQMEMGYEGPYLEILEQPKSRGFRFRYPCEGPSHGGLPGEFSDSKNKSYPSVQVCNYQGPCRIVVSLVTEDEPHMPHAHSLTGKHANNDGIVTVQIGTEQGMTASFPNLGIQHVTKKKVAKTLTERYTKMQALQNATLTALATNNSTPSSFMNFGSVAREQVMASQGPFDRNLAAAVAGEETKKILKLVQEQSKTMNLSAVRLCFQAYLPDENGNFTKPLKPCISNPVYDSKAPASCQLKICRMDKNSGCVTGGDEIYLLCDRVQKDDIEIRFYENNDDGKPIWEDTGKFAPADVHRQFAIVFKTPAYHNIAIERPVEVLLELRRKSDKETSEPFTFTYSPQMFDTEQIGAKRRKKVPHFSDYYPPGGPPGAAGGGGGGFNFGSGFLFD

The target in assay [1] is T2, GST-Nv-NF-kB (Cys allele) (Nematostella vectensis, UniProt E5G601 2-411).
T2 sequence: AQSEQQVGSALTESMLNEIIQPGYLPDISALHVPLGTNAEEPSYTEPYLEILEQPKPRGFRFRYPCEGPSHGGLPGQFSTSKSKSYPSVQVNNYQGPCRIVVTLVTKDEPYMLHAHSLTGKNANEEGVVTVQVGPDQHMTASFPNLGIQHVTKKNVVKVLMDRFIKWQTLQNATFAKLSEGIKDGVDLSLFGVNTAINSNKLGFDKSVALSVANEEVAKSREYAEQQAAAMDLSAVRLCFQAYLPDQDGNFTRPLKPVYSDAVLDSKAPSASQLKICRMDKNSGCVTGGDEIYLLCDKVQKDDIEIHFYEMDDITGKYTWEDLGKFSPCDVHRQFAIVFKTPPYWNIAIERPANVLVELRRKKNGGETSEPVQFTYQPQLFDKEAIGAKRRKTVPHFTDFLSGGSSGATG

Assay [2] addresses T3, GST-Nv-NF-kB (Ser allele) (Nematostella vectensis, UniProt A7UNT2 2-411).
T3 sequence: T2 sequence with Q21R, C66S, S207N, E215Q, V217A, E225K, A268E, D399E

The target in a further assay is T4, GST-Co-NF-kB (Capsaspora owczarzaki, UniProt F1ARL5 200-546).
T4 sequence: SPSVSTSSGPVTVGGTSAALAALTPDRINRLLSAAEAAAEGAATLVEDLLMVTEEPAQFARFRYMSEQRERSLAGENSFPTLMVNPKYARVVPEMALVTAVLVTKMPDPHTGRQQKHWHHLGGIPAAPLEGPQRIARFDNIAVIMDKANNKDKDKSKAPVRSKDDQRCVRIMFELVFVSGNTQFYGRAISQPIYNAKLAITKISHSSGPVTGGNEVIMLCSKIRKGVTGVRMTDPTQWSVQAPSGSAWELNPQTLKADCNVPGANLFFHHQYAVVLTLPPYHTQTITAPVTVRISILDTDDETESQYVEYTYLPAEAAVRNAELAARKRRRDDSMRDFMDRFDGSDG

The target of another assay is T5, GST-Aq-NF-kB (Amphimedon queenslandica, UniProt A9Y5G7 2-389).
T5 sequence: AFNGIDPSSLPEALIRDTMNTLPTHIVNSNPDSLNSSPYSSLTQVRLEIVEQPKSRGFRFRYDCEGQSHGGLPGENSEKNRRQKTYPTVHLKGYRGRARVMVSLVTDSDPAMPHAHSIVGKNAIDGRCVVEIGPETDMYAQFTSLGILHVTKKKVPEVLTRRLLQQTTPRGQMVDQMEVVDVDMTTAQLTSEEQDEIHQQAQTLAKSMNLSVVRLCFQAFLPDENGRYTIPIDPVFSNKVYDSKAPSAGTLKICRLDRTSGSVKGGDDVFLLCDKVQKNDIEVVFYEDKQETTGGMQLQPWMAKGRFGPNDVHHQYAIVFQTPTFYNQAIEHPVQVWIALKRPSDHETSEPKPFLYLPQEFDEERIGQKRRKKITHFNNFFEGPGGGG

In a further assay the target is GST-Hu-p50 (Homo sapiens, UniProt P19838 7-356).
The next assay addresses T6, GST-Dm-Relish (Drosophila melanogaster, UniProt Q94527 99-473).
T6 sequence: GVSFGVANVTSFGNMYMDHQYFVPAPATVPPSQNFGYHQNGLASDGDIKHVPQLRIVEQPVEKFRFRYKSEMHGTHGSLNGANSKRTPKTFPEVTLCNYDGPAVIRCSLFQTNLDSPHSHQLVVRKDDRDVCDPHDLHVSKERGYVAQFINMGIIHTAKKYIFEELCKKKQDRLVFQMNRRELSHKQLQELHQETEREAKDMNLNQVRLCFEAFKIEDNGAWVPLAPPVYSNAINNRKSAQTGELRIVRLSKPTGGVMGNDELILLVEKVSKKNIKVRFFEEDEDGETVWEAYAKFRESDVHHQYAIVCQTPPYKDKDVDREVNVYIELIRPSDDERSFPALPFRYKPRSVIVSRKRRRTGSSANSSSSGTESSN

GST-Hu-p50, sequence (P19838 7-356): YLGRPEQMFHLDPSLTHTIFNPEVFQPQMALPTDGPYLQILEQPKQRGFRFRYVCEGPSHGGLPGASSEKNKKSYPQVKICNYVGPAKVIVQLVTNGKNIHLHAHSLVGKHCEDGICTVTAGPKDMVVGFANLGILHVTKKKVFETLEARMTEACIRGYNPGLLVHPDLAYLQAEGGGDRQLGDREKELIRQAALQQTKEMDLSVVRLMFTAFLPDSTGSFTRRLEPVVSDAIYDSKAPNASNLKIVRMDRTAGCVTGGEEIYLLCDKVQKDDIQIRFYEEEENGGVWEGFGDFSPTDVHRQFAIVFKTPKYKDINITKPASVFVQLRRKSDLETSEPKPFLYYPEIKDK

In the case of “CCGATTAACATCAGGGGCAGGGATGATGTTAATCGGGTCTTGATTCGCTTGACGCTGCTG”, the binding signal turned out to be 2.32 z-score with GST-Ap-NF-kB RHD; 1.46 z-score in assay [1]; 1.47 z-score in assay [2]; 1.59 z-score with GST-Co-NF-kB; 2.02 z-score with GST-Aq-NF-kB; 2.01 z-score with GST-Hu-p50.

Regarding “CCGATTAACATCAGGGAAATGTATGATGTTAATCGGGTCTTGATTCGCTTGACGCTGCTG”, the binding signal came to 3.08 z-score in the assay with GST-Ap-NF-kB RHD; 4.81 z-score in assay [1]; 4.88 z-score in assay [2]; 3.3 z-score with GST-Co-NF-kB; 4.45 z-score in the assay with GST-Aq-NF-kB; 3.4 z-score in the assay with GST-Hu-p50.

For the sequence “CCGATTAACATCAAAATTACCCATGATGTTAATCGGGTCTTGATTCGCTTGACGCTGCTG”, the binding signal with GST-Ap-NF-kB RHD came out at 2.8 z-score; in assay [1], 4.69 z-score; in assay [2], 4.25 z-score; with GST-Co-NF-kB, 2.84 z-score; with GST-Dm-Relish it was 4.11 z-score; in the assay with GST-Aq-NF-kB, 4.84 z-score. The sequence further yielded a binding signal in the assay with GST-Hu-p50 of 4.15 z-score.

For the sequence “CCGATTAACATCAGCACGGGAAATGATGTTAATCGGGTCTTGATTCGCTTGACGCTGCTG”, the binding signal with GST-Ap-NF-kB RHD is 1.76 z-score; in assay [1], 2.98 z-score; in assay [2], 2.41 z-score; with GST-Co-NF-kB it was 2.59 z-score; with GST-Aq-NF-kB, 2.77 z-score; with GST-Hu-p50 it was 1.64 z-score.

Turning to “CCGATTAACATCAGCATCCCCCCTGATGTTAATCGGGTCTTGATTCGCTTGACGCTGCTG”, the binding signal with GST-Ap-NF-kB RHD is 5.21 z-score; in assay [1], 4.99 z-score; in assay [2], 4.67 z-score; with GST-Co-NF-kB, 4.85 z-score; with GST-Dm-Relish it was 4.52 z-score; in the assay with GST-Aq-NF-kB, 4.67 z-score. The sequence also registered a binding signal in the assay with GST-Hu-p50 of 5.05 z-score.

As for “CCGATTAACATCAATCTTTTCCCTGATGTTAATCGGGTCTTGATTCGCTTGACGCTGCTG”, the binding signal turned out to be 2.35 z-score with GST-Ap-NF-kB RHD; 4.39 z-score in assay [1]; 5.52 z-score in assay [2]; 3.98 z-score with GST-Co-NF-kB; 3.34 z-score in the assay with GST-Aq-NF-kB; 2.99 z-score with GST-Hu-p50.

For “CCGATTAACATCAAGTACGGGAATGATGTTAATCGGGTCTTGATTCGCTTGACGCTGCTG”, the binding signal with GST-Ap-NF-kB RHD was 1.11 z-score; in assay [1], 2.04 z-score; in assay [2] it was 1.41 z-score; with GST-Co-NF-kB, 2.85 z-score; in the assay with GST-Aq-NF-kB, 3.24 z-score; in the assay with GST-Hu-p50 it was 1.22 z-score.

As to “CCGATTAACATCAGAATTCTCCCTGATGTTAATCGGGTCTTGATTCGCTTGACGCTGCTG”, the binding signal stood at 2.74 z-score with GST-Ap-NF-kB RHD; 4.1 z-score in assay [1]; 3.64 z-score in assay [2]; 2.57 z-score with GST-Co-NF-kB; 4.02 z-score in the assay with GST-Aq-NF-kB; 3.58 z-score in the assay with GST-Hu-p50.

“CCGATTAACATCAAAATTGCCCCTGATGTTAATCGGGTCTTGATTCGCTTGACGCTGCTG”: the binding signal is 3.3 z-score in the assay with GST-Ap-NF-kB RHD; 4.73 z-score in assay [1]; 5.76 z-score in assay [2]; 3.12 z-score in the assay with GST-Co-NF-kB; 2.43 z-score in the assay with GST-Dm-Relish; 4.55 z-score in the assay with GST-Aq-NF-kB. This sequence showed a binding signal with GST-Hu-p50 of 5.1 z-score.

Regarding “CCGATTAACATCAAGGGGAAATCTGATGTTAATCGGGTCTTGATTCGCTTGACGCTGCTG”, the binding signal worked out at 8.38 z-score with GST-Ap-NF-kB RHD; 9.53 z-score in assay [1]; 12.2 z-score in assay [2]; 7.59 z-score in the assay with GST-Co-NF-kB; 6.04 z-score with GST-Dm-Relish; 6.89 z-score in the assay with GST-Aq-NF-kB. For the same sequence, the binding signal with GST-Hu-p50 came to 7.08 z-score.

As to “CCGATTAACATCAGGGGTAACCCTGATGTTAATCGGGTCTTGATTCGCTTGACGCTGCTG”, the binding signal with GST-Ap-NF-kB RHD was 4.06 z-score; in assay [1], 2.99 z-score; in assay [2] it was 2.19 z-score; with GST-Co-NF-kB it was 4.77 z-score; with GST-Dm-Relish, 4.12 z-score; in the assay with GST-Aq-NF-kB, 5.1 z-score. Also, the binding signal in the assay with GST-Hu-p50 was determined as 3.1 z-score.

Regarding “CCGATTAACATCAGTGGGAAAAATGATGTTAATCGGGTCTTGATTCGCTTGACGCTGCTG”, the binding signal with GST-Ap-NF-kB RHD turned out to be 2.21 z-score; in assay [1], 3.95 z-score; in assay [2], 4.53 z-score; in the assay with GST-Co-NF-kB, 4.81 z-score; with GST-Aq-NF-kB, 2.62 z-score; with GST-Hu-p50, 3.34 z-score.
